Active and inactive are the calls of the source.
Legend:
[1] = molecular target: Albumin (Bos taurus) (UniProt P02769); assay: bovine serum albumin binders on microarray, profiling panel, artefact control for SMM control protein annotation, biochemical, small-molecule microarray, Alexa647 label, 635/667 nm fluorescence (AID 1118); details: BSA-A647 binding, fluorescence 635 nm, higher = more signal;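 note: score merges 667 nm emission intensity and signal-to-noise per printed compound spot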
[2] = small-molecule microarray binders of probe aXIP, primary screen, biochemical, NeuroSMM set, 635/667 nm fluorescence (AID 1119); details: higher = more signal, called active from +8 up or from −8 down;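 note: probe is the protein aXip251-270 applied at 1 µg/mL to compound-printed slides; binding of probe to printed compounds measured as 667 nm fluorescence plus signal to noise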
[3] = small-molecule binders of probe aNOTCH3, primary screen, biochemical, small-molecule microarray, 635/667 nm fluorescence (AID 1120); details: higher = more signal;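 note: probe is a biotin-tagged antibody raised against NOTCH3 rather than NOTCH3 protein; score merges spot fluorescence near 667 nm with spot signal to noise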
[4] = small-molecule binders of probe aNOTCH2, primary screen, biochemical, small-molecule microarray, 635/667 nm fluorescence (AID 1121); details: higher = more signal;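 note: score merges feature fluorescence read at 667 nm with its signal to noise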
[5] = molecular target: Carbonic anhydrase 2 (Homo sapiens) (UniProt P00918); assay: CAII small-molecule binders, profiling panel, biochemical, small-molecule microarray, Alexa647-labelled CAII (AID 1122); details: CAII-A647 binding fluorescence, higher = more signal
[6] = COS7 lysate on small-molecule microarray, probe aHis, 635 nm (AID 1123); details: COS7 cell lysate, fluorescence, higher = more signal;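 note: z-score combines 667nm fluorescence intensity with signal-to-noise per printed compound spot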
[7] = compound binding in COS7 lysate, probe aLAP1, primary screen, cell lysate, small-molecule microarray (AID 1124); details: probe aLAP1, fluorescence, higher = more signal;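 note: lysate comes from COS7 cells expressing LAP1 and is applied at 0.3 µg/mL; score merges spot fluorescence near 667 nm with signal-to-noise over triplicate slides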
[8] = system: Sam68 (KHDRBS1); assay: Sam68 small-molecule binders, primary screen, biochemical, small-molecule microarray, 635 nm fluorescence (AID 1125); details: small-molecule microarray binding, higher = more signal;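 note: score merges 667 nm channel intensity with signal to noise over triplicate slides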
[9] = system: Chordin-like protein 2 (CHRDL2); assay: CHRDL2 small-molecule binders, primary screen, biochemical, small-molecule microarray, 635 nm fluorescence (AID 1126); details: small-molecule microarray binding, fluorescence 635 nm; higher = more signal;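 note: printed compound slides probed with Chrdl2 protein at 4 µg/mL for 1 h at 4 C; score merges 667 nm emission intensity with signal to noise over three replicate slides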
[10] = molecular target: Concanavalin-A (Canavalia ensiformis) (UniProt P02866); assay: ConA small-molecule binders, primary screen, artefact control for SMM control protein annotation, biochemical, small-molecule microarray, Alexa647 label, 635 nm (AID 1127); details: ConA-A647 binding fluorescence, higher = more signal;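 note: z combines 667 nm emission intensity with signal-to-noise across three replicate slides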
Concanavalin-A (Canavalia ensiformis), sequence (P02866 whole entry, looked up): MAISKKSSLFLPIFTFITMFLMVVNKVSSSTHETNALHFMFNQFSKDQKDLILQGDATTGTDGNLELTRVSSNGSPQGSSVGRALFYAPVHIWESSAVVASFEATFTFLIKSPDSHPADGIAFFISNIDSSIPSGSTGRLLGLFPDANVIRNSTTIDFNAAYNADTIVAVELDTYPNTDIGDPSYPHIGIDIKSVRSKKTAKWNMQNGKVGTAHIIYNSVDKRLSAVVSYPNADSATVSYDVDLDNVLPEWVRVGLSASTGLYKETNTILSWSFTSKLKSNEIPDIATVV

[11] = anti-His antibody binders, primary screen, artefact control for SMM control protein annotation, biochemical, small-molecule microarray, 635 nm fluorescence (AID 1128); details: anti-His Alexa647 antibody binding, higher = more signal;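 note: score merges feature fluorescence with signal-to-noise for each printed compound spot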
[12] = system: Human papillomavirus type 1a E7 protein (residues 1-88); assay: HPV1a E7 small-molecule binders, primary screen, biochemical, small-molecule microarray, residues 1-88, 635 nm (AID 1129); details: small-molecule microarray binding, fluorescence 635 nm; higher = more signal
[13] = molecular target: Focal adhesion kinase 1 (Homo sapiens) (UniProt Q05397); assay: small-molecule microarray binders of FAK, primary screen, biochemical, 635/667 nm fluorescence, BSA, DTT (AID 1130); details: PTK2 binding, 635 nm fluorescence, higher = more signal;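 note: composite of spot emission at 667 nm and signal to noise over triplicate slides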
Focal adhesion kinase 1 (Homo sapiens), sequence (Q05397 whole entry, looked up): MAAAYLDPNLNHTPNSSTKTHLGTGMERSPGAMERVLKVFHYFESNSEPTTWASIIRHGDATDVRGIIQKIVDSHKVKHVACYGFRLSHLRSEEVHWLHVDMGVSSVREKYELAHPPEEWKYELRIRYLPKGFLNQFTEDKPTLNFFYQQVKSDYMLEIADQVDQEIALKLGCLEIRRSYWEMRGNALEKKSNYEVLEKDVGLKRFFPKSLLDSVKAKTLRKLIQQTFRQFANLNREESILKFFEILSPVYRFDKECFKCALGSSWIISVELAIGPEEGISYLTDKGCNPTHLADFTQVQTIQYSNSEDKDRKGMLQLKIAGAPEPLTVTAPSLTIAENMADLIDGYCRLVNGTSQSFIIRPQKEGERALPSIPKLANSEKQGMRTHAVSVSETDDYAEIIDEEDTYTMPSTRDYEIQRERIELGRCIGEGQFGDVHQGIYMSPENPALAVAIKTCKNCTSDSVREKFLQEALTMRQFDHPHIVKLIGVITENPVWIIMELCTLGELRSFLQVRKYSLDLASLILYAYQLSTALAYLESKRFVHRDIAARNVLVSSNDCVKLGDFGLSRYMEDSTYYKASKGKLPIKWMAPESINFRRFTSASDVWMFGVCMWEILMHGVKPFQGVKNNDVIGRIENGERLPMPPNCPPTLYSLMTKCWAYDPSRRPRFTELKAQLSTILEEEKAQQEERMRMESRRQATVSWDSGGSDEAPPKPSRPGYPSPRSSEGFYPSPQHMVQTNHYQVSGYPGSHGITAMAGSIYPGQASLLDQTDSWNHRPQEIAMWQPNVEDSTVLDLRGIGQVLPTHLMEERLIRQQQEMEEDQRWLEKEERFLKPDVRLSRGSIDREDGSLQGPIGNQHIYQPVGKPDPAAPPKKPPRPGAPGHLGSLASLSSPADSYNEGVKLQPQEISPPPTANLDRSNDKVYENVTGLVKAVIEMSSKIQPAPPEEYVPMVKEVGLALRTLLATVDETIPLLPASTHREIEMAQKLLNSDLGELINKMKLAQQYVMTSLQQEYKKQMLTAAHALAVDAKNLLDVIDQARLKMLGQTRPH

[14] = system: Fibrinogen (Alexa647-labelled); assay: fibrinogen binders on compound microarrays, profiling panel, artefact control for SMM control-protein annotation, biochemical, small-molecule microarray, 635/667 nm fluorescence (AID 1131); details: fibrinogen-A647 binding fluorescence, higher = more signal;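 note: z-score merges 667 nm fluorescence with per-spot signal-to-noise over triplicate slides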
[15] = molecular target: Follistatin (Homo sapiens) (UniProt P19883); assay: follistatin binders on small-molecule microarrays, primary screen, biochemical, small-molecule microarray, 635/667 nm fluorescence (AID 1132); details: FST binding, 635 nm fluorescence, higher = more signal
Follistatin (Homo sapiens), sequence (P19883 whole entry, looked up): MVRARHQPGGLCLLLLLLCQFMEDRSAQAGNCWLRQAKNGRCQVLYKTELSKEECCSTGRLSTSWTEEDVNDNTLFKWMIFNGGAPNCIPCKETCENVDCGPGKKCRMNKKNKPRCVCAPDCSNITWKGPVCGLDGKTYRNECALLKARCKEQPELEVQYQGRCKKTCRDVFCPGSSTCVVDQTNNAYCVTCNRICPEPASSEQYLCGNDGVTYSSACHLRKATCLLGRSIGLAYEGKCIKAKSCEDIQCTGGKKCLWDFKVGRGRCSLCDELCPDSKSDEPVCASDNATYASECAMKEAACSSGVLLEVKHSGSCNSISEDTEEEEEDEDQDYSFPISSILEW

[16] = molecular target: Fibroblast growth factor 2 (Homo sapiens) (UniProt P09038); assay: FGF2 binders on small-molecule microarrays, primary screen, biochemical, small-molecule microarray, 635/667 nm fluorescence (AID 1133); details: small-molecule microarray binding, FGF2, fluorescence 635/667; higher = more signal
Fibroblast growth factor 2 (Homo sapiens), sequence (P09038 whole entry, looked up): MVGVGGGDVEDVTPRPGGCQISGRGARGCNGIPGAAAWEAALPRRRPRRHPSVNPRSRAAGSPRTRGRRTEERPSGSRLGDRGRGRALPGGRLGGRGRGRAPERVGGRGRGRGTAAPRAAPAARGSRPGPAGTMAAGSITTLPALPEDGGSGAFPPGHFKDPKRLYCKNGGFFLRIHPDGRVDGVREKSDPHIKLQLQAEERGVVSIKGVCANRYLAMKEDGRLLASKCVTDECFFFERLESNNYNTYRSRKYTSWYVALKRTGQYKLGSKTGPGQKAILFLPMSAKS

[17] = mitochondrial membrane potential change in A549 cells, profiling panel, cell-based, JC-1 fluorescence, basal, 24 h, 100 nL (AID 1138); details: higher = more signal;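 note: A549 lung adenocarcinoma cells under basal conditions with no added stimulus; test concentration not given here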
[18] = system: Lefty1; assay: Lefty1 binders on small-molecule microarrays, primary screen, biochemical, small-molecule microarray, 635/667 nm fluorescence (AID 1139); details: small-molecule microarray binding, fluorescence 635/667; higher = more signal
[19] = system: wheat germ agglutinin (Triticum aestivum), Alexa647-labelled; assay: wheat germ agglutinin binders on compound microarrays, profiling panel, artefact control for SMM control-protein annotation, biochemical, small-molecule microarray, 635/667 nm fluorescence (AID 1140); details: WGA-A647 binding, 635 nm fluorescence, higher = more signal;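 note: score merges 667 nm feature emission with signal to noise over triplicate slides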
[20] = molecular target: Luciferin 4-monooxygenase (Photinus pyralis) (UniProt P08659); assay: firefly luciferase enzyme inhibitors, primary screen, biochemical, luminescence, purified enzyme, 2006 set (AID 1141); details: SteadyGlo luminescence, 30 min, higher = more signal, called active from +8 up or from −8 down;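 note: cell-free assay with purified firefly luciferase at 100 ng per well in PBS; test concentration not given here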
Luciferin 4-monooxygenase (Photinus pyralis), sequence (P08659 whole entry, looked up): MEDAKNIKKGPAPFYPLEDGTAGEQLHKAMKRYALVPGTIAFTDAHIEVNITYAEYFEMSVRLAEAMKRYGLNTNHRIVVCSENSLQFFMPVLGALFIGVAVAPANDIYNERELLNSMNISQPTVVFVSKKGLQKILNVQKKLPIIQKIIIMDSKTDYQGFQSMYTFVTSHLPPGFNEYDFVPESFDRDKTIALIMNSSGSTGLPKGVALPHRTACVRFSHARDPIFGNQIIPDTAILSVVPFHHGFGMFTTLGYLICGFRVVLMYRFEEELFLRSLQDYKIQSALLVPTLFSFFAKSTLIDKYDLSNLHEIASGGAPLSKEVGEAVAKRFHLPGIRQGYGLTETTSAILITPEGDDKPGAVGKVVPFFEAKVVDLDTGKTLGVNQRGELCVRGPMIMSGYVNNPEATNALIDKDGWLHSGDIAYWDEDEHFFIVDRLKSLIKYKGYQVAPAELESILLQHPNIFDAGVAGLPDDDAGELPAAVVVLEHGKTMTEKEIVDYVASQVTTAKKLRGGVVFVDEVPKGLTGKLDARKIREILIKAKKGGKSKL

Albumin (Bos taurus), sequence (P02769 whole entry, looked up): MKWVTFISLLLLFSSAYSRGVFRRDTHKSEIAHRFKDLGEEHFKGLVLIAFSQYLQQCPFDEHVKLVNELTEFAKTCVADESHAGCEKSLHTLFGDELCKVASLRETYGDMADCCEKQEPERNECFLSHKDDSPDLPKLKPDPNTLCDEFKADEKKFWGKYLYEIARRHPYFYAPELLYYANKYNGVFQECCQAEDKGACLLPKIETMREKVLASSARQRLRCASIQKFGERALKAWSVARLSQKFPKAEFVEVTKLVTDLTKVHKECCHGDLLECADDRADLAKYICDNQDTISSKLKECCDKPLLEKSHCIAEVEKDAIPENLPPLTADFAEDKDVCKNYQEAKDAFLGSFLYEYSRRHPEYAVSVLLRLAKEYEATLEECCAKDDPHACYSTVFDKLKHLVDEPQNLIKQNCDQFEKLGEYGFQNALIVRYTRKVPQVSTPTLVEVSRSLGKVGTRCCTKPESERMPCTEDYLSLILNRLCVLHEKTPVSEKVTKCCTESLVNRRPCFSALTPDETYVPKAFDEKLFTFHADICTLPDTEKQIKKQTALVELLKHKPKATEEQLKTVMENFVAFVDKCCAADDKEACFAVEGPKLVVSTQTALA

SMILES	composite z-score [1]	composite Z-score [2]	composite z-score [3]	composite z-score [4]	composite z-score [5]	composite z-score [6]	composite z-score [7]	composite z-score [8]	composite z-score [9]	composite z-score [10]	composite z-score [11]	composite z-score [12]	composite z-score [13]	composite z-score [14]	composite z-score [15]	composite z-score [16]	z-score [17]	composite z-score [18]	composite z-score [19]	z-score [20]
C=CC[C@]1(C(N)=O)N=C(c2ccc(OCCCO)cc2)O[C@H]1c1ccccc1	0.34	0.15 (inactive)	-0.0284	0.102	0.779	0.916	-0.137	-0.188	0.204	0.721	1.3	1.08	0.784	0.691	0.482	0.17	-0.852	-0.664	0.417	0.004 (inactive)
Cc1c(NC(=O)/C(C#N)=C/c2cccc([N+](=O)[O-])c2)c(=O)n(-c2ccccc2)n1C	0.48	-0.449 (inactive)	0.0934	0.993	0.792	0.719	0.861	0.928	0.393	0.456	0.551	1.02	-0.148	0.985	0.7	0.793	0.365	0.931	0.441	-1.09 (inactive)
C=C(CCCC)/C(=C/C[C@@H](OC(C)=O)c1cccc(OCCO)c1)c1cnc2ccccc2c1	0.0156	0.785 (inactive)	0.0141	-0.124	0.687	0.366	-0.0843	0.788	0.777	0.606	1.35	0.157	-0.0542	0.0837	1.4	1.18	0.908	1.37	0.978	-0.245 (inactive)
COC(=O)C[C@H]1O[C@@H](CCc2ccccc2)[C@@H](C)[C@@H]1[Si](C)(C)c1ccc(OC)cc1	-0.932	0.611 (inactive)	-0.268	-0.154	-0.394	-0.308	0.314	-1.1	0.323	-0.615	-0.608	-1.35	0.217	-0.755	0.0222	-0.187	1.57	-0.105	-0.359	0.301 (inactive)
Cc1ccc([C@H]2C(C(=O)O)=CCN2S(=O)(=O)c2ccc(C)cc2)cc1	0.899	-0.168 (inactive)	-0.0299	-0.109	0.825	1.21	0.584	0.539	-0.518	1.02	0.388	0.64	1.36	-0.169	0.585	-0.6	-0.575	0.0829	0.572	0.838 (inactive)
COC(=O)[C@@]1(Cc2ccc(OC)cc2)[C@H]2c3cc(C(=O)N4CCCC4)n(CCCNc4ncc(C(F)(F)F)cc4Cl)c3C[C@H]2CN1C(=O)c1ccccc1	0.978	-0.682 (inactive)	1.09	0.787	0.516	0.97	0.213	0.313	0.269	0.878	2.65	1.14	1.1	0.768	1.12	-0.167	-1.51	0.337	0.626	2.54 (inactive)
COCC(=C=CC[C@H](O)c1cccc(OCCO)c1)C[C@H](O)c1cc(Cl)cc(Cl)c1O	0.187	-0.103 (inactive)	-0.0343	-0.0083	0.383	1.77	0.328	1.3	0.695	0.337	1.69	1.11	0.0607	0.0479	1.37	1.87	0.324	1.37	0.107	-0.709 (inactive)
CC(=O)NCCCC[C@@H]1NC(=O)[C@H]2C[C@@H](C(=O)O)[C@@H](c3ccc(O)cc3)N2C1=O	-0.0314	0.297 (inactive)	0.22	-0.0798	0.411	1.14	0.177	1.29	1.36	1.1	2.26	1.21	0.626	0.584	1.32	1.67	-0.738	1.45	0.478	-3.39 (inactive)
